Bioassay records from PubChem BioAssay.
This excerpt belongs to a sample that is enriched for hits.
Pf Dd2 inh – inhibitors of Plasmodium falciparum Dd2 growth. 120,000 compounds, 4.3% hits. P. falciparum Dd2 growth, SYBR Green, 72 h. AID 1347417. Potency, µM (titrated, usually from 28.9 µM), most hits filed as inhibitors; active = well fitted inhibition curve with a large enough effect; also: nearly all actives have a fitted effect of over 65% in size
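Readout: SYBR Green fluorescence, 485 nm excitation, 535 nm emission, after ~16 h lysis at 37C. Before that, Dd2-infected red cells (2.5% hematocrit) grew 72 h with compound, 29 uM top final concentration.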
Large screens that a line does not name were inactive.

COc1cccc(N2C(=O)NC(=NC3CCCCC3)C23CCCN(Cc2ccc(N(C)C)cc2)C3)c1 (stereo not drawn)	Pf Dd2 inh 11µM
Cn1nccc1C(=O)NCc1ccc2c(c1)CCN2C(=O)c1ccccc1	none
O=C(NC1CCCCC1)N[C@H]1CO[C@H]2[C@@H]1OC[C@@H]2n1nnnc1-c1ccc2c(c1)OCO2	none
COc1ccc(NC(=O)Cn2c(=O)n(-c3ccccc3)c(=O)c3c4c(sc32)CCCC4)c(OC)c1	none
Cc1ccc(-c2noc([C@@H]3CCCN3C(=O)Cc3ccccc3)n2)cc1	none
COc1ccc(-c2noc([C@@H]3Cc4nc[nH]c4CN3C(=O)NC3CCCCC3)n2)cc1	Pf Dd2 inh 13µM
CCOc1ccccc1C(=O)N1CCN(CCc2ccccn2)CC1	Pf Dd2 inh 4µM
O=C(c1ccc2c(c1)N(Cc1ccccc1F)C(=O)c1ccccc1S2=O)N1CCC(Cc2ccccc2)CC1 (stereo not drawn)	none
Cc1ccc(CNC(=O)CSc2nc3n[nH]c(C)c3c(=N)n2-c2ccccc2Cl)cc1	Pf Dd2 inh 3.5µM
CN1CCCCCCN(Cc2cccnc2)[C@H]2CCC[C@H]2C1=O	none
CCCN(C(=O)c1cc2c(=O)[nH]c3ccc(C)cc3c2s1)c1ccc(CC)cc1	none
COc1ccc(CC(=O)N2CCc3nc(-c4ccc(Cl)cc4)nc(-c4ccccc4)c3C2)cc1	none
Cc1ccc(C)c(CN2C(=O)c3ccccc3S(=O)(=O)c3ccc(C(=O)N4CCN(C)CC4)cc32)c1	Pf Dd2 inh 5.01µM
COCCC(=O)N[C@@H]1CN(c2ccncn2)C[C@H]1CO	none
COc1cccc(N2CC(C(=O)NC3CC3)NC2=O)c1 (stereo not drawn)	none
O=C1NCC2(CCN(Cc3ccc(F)cc3)CC2)Oc2ccccc21	none
COc1ccc(C(=O)NCc2ccc3c(c2)CCN3C(C)=O)cc1OC	none
Cc1ccc(C)c(CN2C(=O)c3ccccc3S(=O)(=O)c3ccc(C(=O)NCCCN4CCCC(C)C4)cc32)c1 (stereo not drawn)	Pf Dd2 inh 3.98µM
COc1cc(C(=O)Nc2ccc(Cl)c(-c3nc4ncccc4o3)c2)cc(OC)c1OC	none
COc1ccc(-n2c(CC3C(=O)N(C)c4ccc(C)cc43)nc3ccccc3c2=O)cc1 (stereo not drawn)	none
COc1cc(C(=O)NC(c2ccc(Cl)cc2)c2cc(Cl)c3cccnc3c2O)cc(OC)c1OC (stereo not drawn)	Pf Dd2 inh 2.8µM
CCn1nccc1C(=O)N1CC(Oc2ccc(-c3nc(C)no3)cc2)C1	none
COc1ccc(C(=O)N2CCCC3(C2)C(=NC2CCCCC2)NC(=O)N3c2cccc(OC)c2)cc1 (stereo not drawn)	none
CCn1c(C2CCCN(CC(C)(C)CN3CCOCC3)C2)nn(C)c1=O (stereo not drawn)	none
COc1cccc(N2CC(C(=O)NCCOc3ccccc3)NC2=O)c1 (stereo not drawn)	none
CCOc1ccc(NC(=O)NCc2c(-n3cccc3)sc3c2CCCC3)cc1	none
CC(=O)N1C[C@@H]2C[C@H](C1)c1ccc(NC(=O)c3ccc(F)cc3)c(=O)n1C2	none
COc1ccc(CC(=O)N2CCC(Cc3nc(-c4ccc(OC)cc4)no3)CC2)cc1	none
COC(=O)c1ccc(NC(=O)c2cc(=O)c3ccc(C)cc3o2)cc1	none
CC(C)C[C@@H]1N[C@H](C(=O)NC2CCCC2)Cc2cn(CC3CC3)c3cccc1c23	none
Cc1cccc(OCC(=O)N2CC(C(=O)NCc3ccncc3)C3(CCOCC3)C2)c1 (stereo not drawn)	none
Cc1ccc2nc(C3CCN(Cc4ccccc4)CC3)[nH]c(=O)c2c1	none
O=C1CC2(CCN(C(=O)c3ccc4c(c3)OCO4)CC2)CN1CC1CCCO1 (stereo not drawn)	none
Cc1nc(N2CCC(NC(=O)c3ccsc3)CC2)cc(C(F)(F)F)n1	none
O=C(NCc1ccc(F)cc1)NC1CCN(C(=O)N2CC3CC(C2)[C@H]2CCCC(=O)N2C3)CC1 (stereo partly drawn)	none
CCOC(=O)c1sc2ncn(CC(=O)Nc3ccc(OC)c(Cl)c3)c(=O)c2c1C	none
COc1ccccc1CNC(=O)c1ccc2c(c1)N(Cc1cc(C)ccc1C)C(=O)c1ccccc1S2	Pf Dd2 inh 2.51µM
CCN(CC)Cc1cnc2c(C(=O)N(C)Cc3cc(C)cc(C)n3)cnn2c1	none
COc1ccc(-c2ccc(NS(=O)(=O)c3ccccc3Cl)cc2)nn1	Pf Dd2 inh 11µM
COc1ccc(-c2nc3scc(CCNS(=O)(=O)c4ccc(F)cc4C)n3n2)cc1	none
C#CCNC(=O)[C@@H]1CCCN1[C@@H](C(=O)NC)c1ccccc1OC	none
O=[N+]([O-])c1ccc(Cl)nc1N1CC2CCC(C1)N2CC(F)(F)F	none
COc1ccccc1NC(=O)Cn1c(-c2ccccc2)nc(C)c(CCO)c1=O	none
CCCc1nn2c(=O)cc(COC(=O)c3cccs3)nc2s1	none
COc1ccc(CNC(=O)c2cc(-c3ccc(C)cc3)nc3n[nH]c(-c4ccc(Br)cc4)c23)cc1	none
NC(=O)CO[C@@H]1CO[C@H]2[C@@H]1OC[C@@H]2NS(=O)(=O)c1ccc(Cl)cc1	none
COc1ccc(Cl)cc1C(=O)N1CCCN(c2cc(-c3ccc(F)cc3)[nH]n2)CC1	none
NC(=O)N1CCCC1C(=O)N1CCC(c2[nH]ncc2-c2cccc(F)c2)CC1 (stereo not drawn)	none
COc1ccc(N2C(=O)CCSC23C(=O)N(Cc2ccc(F)cc2)c2ccccc23)cc1Cl (stereo not drawn)	Pf Dd2 inh 11.2µM
O=C1CC2CCN(CC3CCCCC3)CC2CCN1 (stereo not drawn)	none
O=C(OCc1ccccc1)N1CCOCC12CCN(Cc1ccc3[nH]ccc3c1)CC2	Pf Dd2 inh 7.1µM
O=C(c1ccc2c(c1)N(Cc1ccccc1F)C(=O)c1ccccc1S2=O)N1CCOCC1 (stereo not drawn)	none
CCOC(=O)C1(Cc2ccc(Cl)cc2)CCNCC1	Pf Dd2 inh 3.5µM
Cc1cccc(-c2nc3c(c(SCc4ccccc4Cl)n2)Cc2c(CO)cnc(C)c2O3)c1	none
O=C(NCCc1ccc(Cl)cc1)c1ccc(CS(=O)(=O)Cc2ccc(Cl)cc2)o1	none
CN(CC(O)c1ccccc1)C(=O)c1cn(C(c2ccccc2)c2ccccc2)nn1 (stereo not drawn)	none
c1cnnc(-c2noc(C3(Cn4cccn4)CC3)n2)c1	none
O=C(c1n[nH]c2ccccc12)N1CCC(N2C(=O)C(OCC3CC3)C23CCCCC3)CC1 (stereo not drawn)	Pf Dd2 inh 4.5µM
COc1ccccc1OCC(=O)N1CCC(c2nc3ccccc3o2)CC1	none
CN(CC1CCCCC1)C1CCc2ccccc21 (stereo not drawn)	none
CC(C)(C)CC(=O)Nc1nc2c(s1)C[C@@H]1[C@](C)(CO)[C@H](O)CC[C@@]1(C)[C@@H]2CC(=O)NCc1ccccc1	none
COc1ccc(-c2nnc3ccc(Nc4cccc(OC)c4)nn23)nc1	Pf Dd2 inh 10µM
COc1ccc(C(=O)Nc2cccc(-c3nnc4n3CCCC4)c2)cc1OC	Pf Dd2 inh 5µM
O=C(c1ccc(Cl)s1)N1CCC(c2nc(-c3ccccc3)no2)C1 (stereo not drawn)	none
COCCN1C(=O)c2cccn2CC1CNC(=O)c1ccc(Cc2c(C)noc2C)o1 (stereo not drawn)	none
CSc1cccc(NC(=O)c2cc3c(COC(C)=O)cnc(C)c3oc2=O)c1	none
CCc1ccc(NC(=O)N2c3ccccc3Sc3ccccc32)cc1	none
CN(CC1CCOCC1)S(=O)(=O)c1ccc(Br)s1	none
COc1ccc(CNC(=O)c2cc3c(n2C)CCN(Cc2ccccc2)C3)cc1OC	none
